In the supplement of paper PMC12645437, “Orthogonal IMiD-Degron Pairs Induce Selective Protein Degradation in Cells” (ACS Chemical Biology, 2025):
Whole data set: some 8,300 sequences, median “log2 fold change of degron read counts, EGFP-low vs EGFP+ sorted cells (limma voom), compound-induced degradation” near -1.1, cut for the highest 2% near 3.2. This excerpt belongs to a sample that is enriched for the highest values.

T1: CRBN, Q96SW2
T1 chain: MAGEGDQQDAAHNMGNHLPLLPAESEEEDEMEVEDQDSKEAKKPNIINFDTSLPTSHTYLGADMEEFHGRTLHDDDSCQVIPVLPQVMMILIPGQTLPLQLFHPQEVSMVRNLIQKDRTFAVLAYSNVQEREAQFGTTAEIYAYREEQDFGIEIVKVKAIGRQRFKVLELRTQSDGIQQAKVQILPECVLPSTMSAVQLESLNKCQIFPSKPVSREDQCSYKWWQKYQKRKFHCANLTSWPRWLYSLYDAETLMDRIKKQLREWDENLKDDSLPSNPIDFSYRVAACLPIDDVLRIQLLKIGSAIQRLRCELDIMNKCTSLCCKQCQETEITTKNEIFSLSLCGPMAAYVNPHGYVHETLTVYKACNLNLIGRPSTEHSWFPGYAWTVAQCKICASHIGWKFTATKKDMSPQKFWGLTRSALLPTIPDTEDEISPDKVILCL


Biological target: T1, CRBN, Q96SW2
Test: log2 fold change of degron read counts, EGFP-low vs EGFP+ sorted cells (limma voom), compound-induced degradation; higher = more compound-induced degradation of the degron-EGFP fusion; degrons are variants of IKZF1/3 zinc finger 2; compound dose not given here
Conditions: Jurkat, 18 h
[1] = compound: compound 19 (5-tert-butyl-thalidomide)
[2] = compound: compound 22 (5-morpholino-thalidomide)
[3] = compound: compound 33 (diphenyl IMiD analogue)
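Also: pooled lentiviral library of zinc finger degron-EGFP fusions in mCherry-positive Jurkat cells, FACS-sorted after compound exposure, with degron abundance counted by next-generation sequencing.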

| Sequence | log2 fold change of degron read counts [1] | log2 fold change of degron read counts [2] | log2 fold change of degron read counts [3] | log2 fold change of degron read counts (compound: thalidomide) |
| --- | --- | --- | --- | --- |
| LCCNQCGFECTQKGNLLRHIKL [46L_47C_49N_50Q_52G_53F_54E_55C_67L_, Q9UKT9] | -2.68 | -2.78 | -2.7 | -2.45 |
| FMCDVCGAAFTQKGNLLRHIKL [46F_47M_49D_50V_52G_53A_54A_55F_67L_, Q9UKT9] | -0.0468 | 1.05 | 2.19 | -0.154 |
| FCCEVCGADFTQKGNLLRHIKL [46F_47C_49E_50V_52G_53A_54D_55F_67L_, Q9UKT9] | -0.0408 | -0.873 | 0.0623 | -0.497 |
| LQCNQCGFCCTQKGNLLRHIKL [46L_47Q_49N_50Q_52G_53F_54C_55C_67L_, Q9UKT9] | -2.28 | -2.29 | -2.54 | -1.12 |
| FKCNQCGHRFTQKGNLLRHIKL [46F_47K_49N_50Q_52G_53H_54R_55F_67L_, Q9UKT9] | -2.45 | -2.52 | -2.56 | -2.52 |
| FKCPVCGAKFTQKGNLLRHIKL [46F_47K_49P_50V_52G_53A_54K_55F_67L_, Q9UKT9] | -1.68 | -2.82 | -3.08 | -1.18 |
| FWCPVCGAKFTQKGNLLRHIKL [46F_47W_49P_50V_52G_53A_54K_55F_67L_, Q9UKT9] | 2.74 | 3.29 | 0.923 | 0.809 |
| FMCPVCGAKFTQKGNLLRHIKL [46F_47M_49P_50V_52G_53A_54K_55F_67L_, Q9UKT9] | -0.124 | -0.0797 | 0.661 | 0.797 |
| FHCPVCGAKFTQKGNLLRHIKL [46F_47H_49P_50V_52G_53A_54K_55F_67L_, Q9UKT9] | 2.35 | 1.96 | 0.171 | 0.556 |
| FQCPVCGAKFTQKGNLLRHIKL [46F_47Q_49P_50V_52G_53A_54K_55F_67L_, Q9UKT9] | 0.186 | 2.88 | 0.361 | 3.96 |
| FNCPVCGAKFTQKGNLLRHIKL [46F_47N_49P_50V_52G_53A_54K_55F_67L_, Q9UKT9] | 1.67 | 0.844 | -1.26 | 0.347 |
| FECPVCGAKFTQKGNLLRHIKL [46F_47E_49P_50V_52G_53A_54K_55F_67L_, Q9UKT9] | -0.0658 | -1.21 | -0.306 | 2.62 |
| FGCPVCGAKFTQKGNLLRHIKL [46F_47G_49P_50V_52G_53A_54K_55F_67L_, Q9UKT9] | 3.82 | 1.67 | -0.46 | 1.12 |
| FFCPVCGAKFTQKGNLLRHIKL [46F_47F_49P_50V_52G_53A_54K_55F_67L_, Q9UKT9] | 2.79 | 2.64 | 0.946 | 0.56 |
| FDCPVCGAKFTQKGNLLRHIKL [46F_47D_49P_50V_52G_53A_54K_55F_67L_, Q9UKT9] | 1.65 | 0.129 | -0.726 | 1.92 |
| FVCPVCGAKFTQKGNLLRHIKL [46F_47V_49P_50V_52G_53A_54K_55F_67L_, Q9UKT9] | -0.585 | 1.91 | -0.53 | 2.09 |
| FACPVCGAKFTQKGNLLRHIKL [46F_47A_49P_50V_52G_53A_54K_55F_67L_, Q9UKT9] | 3.4 | 1.28 | -1.29 | 0.727 |
| FGCPICGRKFTQKGNLLRHIKL [46F_47G_49P_50I_52G_53R_54K_55F_67L_, Q9UKT9] | 3.06 | 0.59 | -1.32 | -0.606 |
